# Data as given in the OligoGym collection.
# Target: UST
# Experiment: pooled miR-30 sensor sort-seq; sequence = guide strand
# Conditions: shRNA
# Also: reference of the scale not given here.
row,Sequence,sensor-assay potency score (higher = more potent)
1,TAACAGCAGCACATCTTCCAAC,-0.452
2,TTGTTGTGAATGTCTGATGTGA,-0.387
3,TTGAGGAAATGAACATGTCGAG,-0.72
4,TTCATTTTTAGTAAGCCTGGTT,0.157
5,TACTCGTATCTCATCCGCTGGT,-0.000159
6,TAAAACTCGTACTCGTATCTCA,0.226
7,AAATAGTTGGATAAGAACCGGT,-0.125
8,TATATTTTTAATCAGTTCCATT,-1.14
9,ATCCTGTTCTTCATCGTCGATT,-1.53
10,TTGTACACCACCTGGCTTGGGA,-0.187

# Target: UTP18
# Experiment: as above
# Conditions: shRNA
row,Sequence,sensor-assay potency score (higher = more potent)
1,TTCATCTTCTTCATCCACCCAA,0.245
2,ATTAGCACTAAAACAAGCCTTA,0.102
3,TTAATCCATATAAACTGCCTTC,-0.603
4,TAGACATAAAGAACCTTGCTGT,0.607
5,TTTCTTGGAGACAAGAATCTTG,-0.491
6,TTCACTAGCATTTTTCATCATA,-0.646
7,TTTATGAGCAAGAAGGACCCAT,0.234
8,TAGTGATACAGCATTATCTAAT,-1.01
9,TTTTTCATCATATCCTTCCGAA,0.00107
10,TTCATCTTCAAGATTCCTCTTG,0.439
11,TTTTCCGCTTAGTAGTCTCTGC,-0.432
12,TTTGCAACAAATCATCTTCATC,-0.536

# Target: UTP3
# Experiment: as above
# Conditions: shRNA
row,Sequence,sensor-assay potency score (higher = more potent)
1,TTTCTTTACAGCATCATCCTTA,0.221
2,TATAGTACTTCAGTTTTGCTTT,-0.531
3,TATTTCTTTATAGTACTTCAGT,-0.591
4,TGAAACTTTAGCCAAATCCTTC,-1.04
5,ATCATCTCCATTTTCGTCGGTG,-0.329
6,TTTCGGTAGGTAACAAGCCTTT,-1.19
7,TTTACGAACTTCACGAACCTGG,-0.0211
8,TTTCTCTTTAGCTTTTGCCTGT,0.173
9,TTTCACTGAAACTTTAGCCAAA,-0.944
10,TAAGTGTCAACAGATGACGAAT,-1.16
11,TTGATAGGTAATAGCTCTCTTT,-1.33
12,TTCGTCGTCCTCATCGTCCATA,-0.923

# Target: UTS2D
# Experiment: as above
# Conditions: shRNA
row,Sequence,sensor-assay potency score (higher = more potent)
1,TAGGAGTCCAAAGCAAACAGTG,-0.558
2,TCTTTTAGCTTTTCCAGCTGGT,0.0536
3,TAAGATATGGTCGTCCATGCAC,-0.532
4,ATTTGTATATTTTTTATCTGGA,-0.591
5,TTATTCAGTAGAGCCAGCAATA,-1.61
6,TTGTATATTTTTTATCTGGAAA,-1.16
